DAX1 inh-1 = inhibitors of DAX1 repression of SF-1 activated StAR promoter; HEK293T StAR-luciferase reporter, SF-1/DAX-1 repression relief; inhibition, % at 6.8 µM; hit rate 1.1% among 370,000; AID 652010;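 active means inhibition above the mean over all tested compounds plus 3 SD, cut at about 3.6% in these data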;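 further: 0% = DAX-1 cells with DMSO and 100% = cells lacking DAX-1 with DMSO; higher inhibition means more luminescence from relief of DAX-1 repression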
SMARCA2 activ = activators of SMARCA2 function | AID 652017 | MG213 cells, MMTV-luciferase reporter, dexamethasone, overnight | activation, % at 9.1 µM | hit rate 1% among 370,000; in the data active means activation above about 7.8%;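 further: 0% = vehicle wells and 100% = reference activator wells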
DAX1 inh-2 = inhibitors of human orphan nuclear receptor DAX1 (NR0B1) | hit rate 0.99% among 340,000 | P51843 | inhibition, % at 6.75 µM | HEK293 Gal4-DAX1 luciferase reporter, luminescence;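 active means inhibition above the mean over all tested compounds plus 3 SD, cut at about 4.2% in these data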;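 further: 0% = DAX1-transfected cells with DMSO and 100% = empty-vector control cells with DMSO; inhibition shows as a rise in luminescence from relieved DAX1 repression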
hcDAF-12 act = activates DAF-12 receptor from parasite H. contortus; activation, % at 6.8 µM; hit rate 1.4% among 370,000; AID 652067; HEK293 hcDAF-12 lit1-tk-luc reporter, luminescence; 0% DMSO, 100% Δ7-dafachronic acid;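 active means activation above the mean of all tested compounds plus 3 SD, cut at about 5.5% in these data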;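 further: 100% = response to 3 µM Δ7-dafachronic acid high control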
hgDAF12 agonist = hgDAF-12 agonism, primary luciferase screen; HEK293 GAL4-hgDAF12 UAS-luciferase reporter, agonist luminescence; normalized to butyrate control; activation, % at 6.8 µM; hit rate 1.8% among 370,000;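 active means activation above a cutoff set at the mean of all screened compounds plus 3 SD, cut at about 10% in these data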;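 further: 0% = DMSO wells and 100% = sodium butyrate wells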
ssDAF-12 act = S. stercoralis DAF-12 activation, primary screen | HEK293 ssDAF-12/GRIP1 lit1-tk-luc reporter, luminescence; % of 3 µM dafachronic acid response | activation, % at 6.8 µM | hit rate 1% among 370,000 | AID 652126;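 active means activation above the mean over all tested compounds plus 3 SD, cut at about 0.9% in these data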;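 further: 0% = DMSO-only wells and 100% = 3 µM delta7-dafachronic acid wells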
DAX1 conf = confirmation of human DAX1 (NR0B1) inhibitors | hit rate 87% among 2,400 | inhibition, % at 6.8 µM | AID 652134 | shares compounds with DAX1 inh-1 | HEK293T StAR-promoter luciferase reporter, SF-1/DAX-1 repression;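 active means inhibition above the average of every tested compound plus 3 SD, cut at about 3.8% in these data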;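 further: 0% = DAX-1 cells with DMSO and 100% = no DAX-1 control cells with DMSO; active compounds raise luminescence by relieving repression of the StAR reporter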
Target sequence (P51843 whole entry, looked up): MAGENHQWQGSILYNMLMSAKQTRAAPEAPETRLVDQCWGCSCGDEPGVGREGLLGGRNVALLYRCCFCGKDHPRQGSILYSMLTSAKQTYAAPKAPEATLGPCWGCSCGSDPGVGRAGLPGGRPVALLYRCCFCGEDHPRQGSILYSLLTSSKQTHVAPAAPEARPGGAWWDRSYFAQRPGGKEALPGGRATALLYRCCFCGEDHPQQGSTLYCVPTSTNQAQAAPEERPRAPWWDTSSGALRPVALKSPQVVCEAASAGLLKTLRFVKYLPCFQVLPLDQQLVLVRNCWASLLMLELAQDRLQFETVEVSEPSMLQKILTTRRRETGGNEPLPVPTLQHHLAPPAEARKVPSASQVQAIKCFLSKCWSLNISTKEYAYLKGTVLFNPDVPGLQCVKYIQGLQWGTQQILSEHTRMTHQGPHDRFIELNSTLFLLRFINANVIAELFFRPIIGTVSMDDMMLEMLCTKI
SF1 AF2mut Luc = counter-screen for DAX1 inhibitors: nonselective inhibitors with SF-1 AF2 mutant; inhibition, % at 6.8 µM; HEK293 StAR-luciferase, luminescence; shares compounds with DAX1 inh-1; hit rate 78% among 2,400;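 active means inhibition above the mean of all tested compounds plus 3 SD, cut at about 3% in these data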;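 further: 0% = DAX-1 transfected cells with DMSO and 100% = cells without DAX-1 with DMSO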
SMARCA2 conf = SMARCA2 activation, confirmation screen; shares compounds with SMARCA2 activ; MG213 cells, MMTV-luciferase with dexamethasone, luminescence, overnight; MG213 cells expressing E1A, Rb sequestered; DMSO wells 0%, reference activator 100%; activation, % at 9.1 µM; hit rate 30% among 3,500;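 active means activation above its plate's cutoff, the mean activation of tested wells plus 3 SD, cut at about 7.9% in these data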
GAL4-VP16 Luc = GAL4-VP16 reporter activation counter-screen. shares compounds with SMARCA2 activ. HEK293 GAL4-VP16 pG5luc reporter, luciferase luminescence; scaled: DMSO wells 0%, SAHA wells 100%. activation, % at 9.1 µM. hit rate 41% among 3,500;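 active means activation above the solvent-only control well mean plus 3 SD, averaged across control plates, cut at about 5.2% in these data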
Starred values were filed as active, the others as inactive; ! = repeats disagree. The list is not random: actives were taken first. Their share in the collection is about 4.8%.

How did COc1ccc(-c2cc(C(=O)NC3=NCCS3)c3ccccc3n2)cc1OC do in these assays?
DAX1 inh-1: -1; SMARCA2 activ: 4; DAX1 inh-2: -1; hcDAF-12 act: 1; hgDAF12 agonist: -2; ssDAF-12 act: 1

How did O=C(Nc1ccccc1F)N1CCc2ccccc2C1 do in these assays?
DAX1 inh-1: 6.4*; SMARCA2 activ: 10*; DAX1 inh-2: 2; hcDAF-12 act: 3; hgDAF12 agonist: 7; ssDAF-12 act: 0; DAX1 conf: 6.8*; SF1 AF2mut Luc: 7.1*; SMARCA2 conf: 2; GAL4-VP16 Luc: 8.0*

Results for Nc1cccnc1Oc1ccccc1F ?
DAX1 inh-1: 0; SMARCA2 activ: -1; DAX1 inh-2: 3; hcDAF-12 act: 1; hgDAF12 agonist: 0; ssDAF-12 act: -2

Results for COc1ccccc1OCc1cc(C(=O)N(C)CCC2CCCCO2)no1 (stereo unspecified) ?
DAX1 inh-1: 5.0*; SMARCA2 activ: 11*; DAX1 inh-2: 2; hcDAF-12 act: 3; hgDAF12 agonist: 11*; ssDAF-12 act: 0; DAX1 conf: 7.1*; SF1 AF2mut Luc: 3; SMARCA2 conf: 6; GAL4-VP16 Luc: 11*

Results for O=C(Nc1ccc2c(c1)OCCO2)c1ccccc1 ?
DAX1 inh-2: 0

Results for COCCNc1c(-c2cc3ccc(C)c(C)c3[nH]c2=O)nc2ccccn12 ?
DAX1 inh-1: 4.9*; SMARCA2 activ: 10*; DAX1 inh-2: 0; hcDAF-12 act: 3; hgDAF12 agonist: 10; ssDAF-12 act: -1; DAX1 conf: 6.1*; SF1 AF2mut Luc: 3.3*; SMARCA2 conf: 18*; GAL4-VP16 Luc: 6.4*

How did CCCCC[C@@H]1CCCCC[C@H](O)C[C@H](O)[C@@H](O)/C=C/C(=O)O1 do in these assays?
DAX1 inh-1: -1; SMARCA2 activ: -4; hcDAF-12 act: 1; hgDAF12 agonist: -1; ssDAF-12 act: -2

How did COc1ccc(Cl)cc1C(=O)Nc1ccc(Br)c(C)n1 do in these assays?
DAX1 inh-1: 0; SMARCA2 activ: 0; DAX1 inh-2: 0; hcDAF-12 act: 2; hgDAF12 agonist: -3; ssDAF-12 act: 0

What do the screens show for `c1ccc(CSc2nc3ncccn3n2)cc1`?
DAX1 inh-1: 6.8*; SMARCA2 activ: 8.7*; DAX1 inh-2: 1; hcDAF-12 act: 2; hgDAF12 agonist: 10; ssDAF-12 act: 0; DAX1 conf: 8.4*; SF1 AF2mut Luc: 4.8*; SMARCA2 conf: 12*; GAL4-VP16 Luc: 8.8*

What do the screens show for `O=C(Nc1ccc2nc3n(c(=O)c2c1)CCCCC3)c1ccccn1`?
DAX1 inh-1: 4.8*; SMARCA2 activ: 8.2*; DAX1 inh-2: 2; hcDAF-12 act: 2; hgDAF12 agonist: 13*; ssDAF-12 act: 0; DAX1 conf: 9.1*; SF1 AF2mut Luc: 4.7*; SMARCA2 conf: 3; GAL4-VP16 Luc: 10*

How did COc1cc(N(C(=O)Cc2cccs2)C(C(=O)NC2CCCCC2)c2ccc(C)cc2)ccc1-n1cnnn1 (stereo unspecified) do in these assays?
DAX1 inh-1: 1; SMARCA2 activ: -4; DAX1 inh-2: 0; hcDAF-12 act: -3; hgDAF12 agonist: -3; ssDAF-12 act: 0

What do the screens show for `COc1ccc(-c2cc(NC=O)c3ncc(-c4ccc(OC)c(OC)c4)n3c2)c(OC)c1`?
DAX1 inh-1: 6.5*; SMARCA2 activ: 11*; hcDAF-12 act: -4; hgDAF12 agonist: -3; ssDAF-12 act: -1; DAX1 conf: 12*; SF1 AF2mut Luc: -8; SMARCA2 conf: 17*; GAL4-VP16 Luc: 11*

What do the screens show for `Cc1cccc(C(=O)O/N=C(\N)c2cccc([N+](=O)[O-])c2)c1`?
DAX1 inh-2: 0

What do the screens show for `COc1cc(C=NNc2ccccc2)ccc1OC(=O)c1ccccc1`?
DAX1 inh-1: 0; SMARCA2 activ: -1; DAX1 inh-2: 1; hcDAF-12 act: 0; hgDAF12 agonist: -2; ssDAF-12 act: -1

What do the screens show for `CC[C@H](C)C(=O)O[C@H]1C[C@@H](C)C=C2C=C[C@H](C)[C@H](CC[C@@H]3C[C@@H](O)CC(=O)O3)[C@H]21`?
DAX1 inh-1: 5.2*!; SMARCA2 activ: 8.2*!; DAX1 inh-2: 0; hcDAF-12 act: 0; hgDAF12 agonist: 1; ssDAF-12 act: -1; DAX1 conf: 2; SF1 AF2mut Luc: 0; SMARCA2 conf: 6; GAL4-VP16 Luc: 0

What do the screens show for `CCN1C(=O)/C(=C/N(C)C)c2ccccc21`?
DAX1 inh-1: 0; SMARCA2 activ: -3; DAX1 inh-2: 0; hcDAF-12 act: -1; hgDAF12 agonist: 0; ssDAF-12 act: -2

Results for O=C(Nc1ncc(Cc2ccccc2)s1)C1CCCO1 (stereo unspecified) ?
DAX1 inh-1: 8.3*; SMARCA2 activ: 12*; DAX1 inh-2: 0; hcDAF-12 act: 4; hgDAF12 agonist: 13*; ssDAF-12 act: 1; DAX1 conf: 11*; SF1 AF2mut Luc: 4.8*; SMARCA2 conf: 11*; GAL4-VP16 Luc: 8.6*

How did COc1ccc(/C=N/Nc2ccc(C(=O)O)cc2)cc1OC do in these assays?
DAX1 inh-1: 5.3*; SMARCA2 activ: 9.1*; DAX1 inh-2: 1; hcDAF-12 act: 6.1*; hgDAF12 agonist: 11*; ssDAF-12 act: 0; DAX1 conf: 17*; SF1 AF2mut Luc: 5.8*; SMARCA2 conf: 5; GAL4-VP16 Luc: 13*
